Only some compounds are listed: those with a hit (about 7% of all), similar ones and a draw of the others.
AHR activator – activates the human aryl hydrocarbon receptor; activation, % at 5 µM; 2.5% of 320,000 active; AID 2796; AHR-responsive luciferase reporter cells, luminescence; P35869; in the data active = activation above about 47%
Target sequence (P35869 whole entry, looked up): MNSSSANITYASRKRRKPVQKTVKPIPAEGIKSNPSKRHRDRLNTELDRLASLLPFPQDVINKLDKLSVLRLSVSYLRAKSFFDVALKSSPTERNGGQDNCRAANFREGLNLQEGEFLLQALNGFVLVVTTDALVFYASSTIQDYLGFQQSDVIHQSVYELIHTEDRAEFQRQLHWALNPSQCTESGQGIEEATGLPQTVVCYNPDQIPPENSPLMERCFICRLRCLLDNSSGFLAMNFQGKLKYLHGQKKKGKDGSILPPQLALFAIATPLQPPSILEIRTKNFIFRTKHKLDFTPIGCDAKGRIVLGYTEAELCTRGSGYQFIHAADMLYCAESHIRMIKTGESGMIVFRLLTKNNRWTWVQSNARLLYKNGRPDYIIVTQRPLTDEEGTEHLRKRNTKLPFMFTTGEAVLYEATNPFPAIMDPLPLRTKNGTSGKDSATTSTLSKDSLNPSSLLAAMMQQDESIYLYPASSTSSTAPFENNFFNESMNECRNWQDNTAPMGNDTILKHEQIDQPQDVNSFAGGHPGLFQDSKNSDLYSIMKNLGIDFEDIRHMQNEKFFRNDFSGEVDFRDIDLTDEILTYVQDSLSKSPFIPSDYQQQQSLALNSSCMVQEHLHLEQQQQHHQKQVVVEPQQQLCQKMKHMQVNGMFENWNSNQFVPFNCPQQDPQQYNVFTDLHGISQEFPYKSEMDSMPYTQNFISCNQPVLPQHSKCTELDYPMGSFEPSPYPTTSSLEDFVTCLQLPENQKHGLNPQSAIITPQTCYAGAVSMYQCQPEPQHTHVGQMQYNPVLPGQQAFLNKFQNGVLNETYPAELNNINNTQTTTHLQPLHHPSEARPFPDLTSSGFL
proKLK7 act – activates the human kallikrein-7 zymogen | P49862 | purified proKLK7, EDANS-DABCYL substrate fluorescence; 100% is mature enzyme control, 0% vehicle | activation, % at 7 µM | 0.9% of 370,000 active | AID 652039;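 active = activation above the mean of all tested compounds plus 3 SD, computed per campaign excluding outliers beyond control limits, cut at about 13% in these data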
ADAM17 inh – ADAM17 inhibition, QFRET primary screen; P78536; recombinant ADAM17, EDANS/DABCYL FRET peptide cleavage; inhibition, % at 6.95 µM; 0.83% of 370,000 active; AID 720648;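 active = inhibition above the mean of compounds lying between control limits plus 3 SD, set per campaign, cut at about 8.5% in these data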
NR3A LBD binder – modulates the human NR3A ligand-binding domain; NR3A LBD differential scanning fluorimetry, Tm shift; 0% = protein alone, 100% = glycine-bound protein; AID 1259313; Tm shift relative to glycine control, % at 25 µM; 2.5% of 340,000 active;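 active = melting temperature shift of at least 10% of the positive control shift, at one fixed dose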
ADAM10 inh – inhibitors of human ADAM10; AID 720582; recombinant ADAM10, EDANS/DABCYL FRET peptide cleavage, 3 h; 0.62% of 370,000 active; inhibition, % at 7 µM;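 active = inhibition above a per-campaign cutoff equal to the mean of compounds falling between control-based bounds plus 3 SD, cut at about 20% in these data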
rCAG binder – molecules binding r(CAG) RNA repeats; r(CAG) RNA repeat, TO-PRO-1 dye displacement fluorescence; 1.3% of 370,000 active; inhibition, % at 3 µM; AID 651821;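 active = inhibition above the plate cutoff, the mean of all test compounds on that plate plus 3 SD, cut at about 35% in these data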;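 note: higher means more dye released from RNA so lower well fluorescence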
Large screens that a line does not name were inactive.

O=C(COC(=O)c1ccc(O)cc1)Nc1ccccc1[N+](=O)[O-]	none
O=C1c2ccccc2C(=O)N1CCc1ccccc1	AHR activator 60
CC(C)NC(=O)c1ccc(COc2cccc3ccccc23)o1	none (no result: AHR activator, NR3A LBD binder)
Nc1ccccc1Sc1nc2ccccc2[nH]1	NR3A LBD binder 10
Cc1ccc2nc(/C(C#N)=C/c3ccc(O)c(O)c3)[nH]c2c1	AHR activator 62, NR3A LBD binder 19
O=C(O)C(=O)/C(=C\c1cccc2ccccc12)c1ccc2ccccc2n1	none
O=C(NCc1ccco1)Nc1nnc([C@H]2C[C@H](O)[C@@H](CO)O2)s1	none (no result: AHR activator, NR3A LBD binder)
O=C1CC(NC(=O)C(F)(F)F)=NN1c1ccccc1	none
COc1ccc(NC(=O)CSc2nc(N)c(C(=O)Nc3ccc(N(C)C)cc3)s2)cc1	AHR activator 50 (no result: proKLK7 act, ADAM17 inh, ADAM10 inh, rCAG binder)
O=C(c1ccccc1)N1CCN(c2ncnc3c2cnn3-c2ccccc2)CC1	AHR activator 61
N#Cc1ccc(C(=O)N/N=C/c2cn(CC(=O)O)c3ccccc23)c(F)c1	none
N/C(=N\N=C\c1ccc(O)c(O)c1)c1nonc1N	none
O=C(CNC(=O)c1nc[nH]c1C(=O)N1CCNCC1)OCc1ccccc1	none
O=C(c1ccc2c(c1)OCO2)[C@@H]1[C@@H]2C(=O)N(C3CCCCC3)C(=O)[C@@H]2C2c3ccccc3C=CN21 (stereo partly drawn)	none (no result: AHR activator)
O=C(Nc1c(C(=O)c2ccccc2)oc2ccccc12)c1cc(-c2ccccc2O)n[nH]1	AHR activator 68, NR3A LBD binder 28
Nc1ccccc1-n1cccc1	AHR activator 56
Cc1cccc(C)c1NC(=O)C(c1ccc(C#N)cc1)n1c(=O)c(-c2ccco2)nc2ccccc21 (stereo not drawn)	none (no result: AHR activator, NR3A LBD binder)
O=[N+]([O-])c1ccc(-c2nc3ccc([N+](=O)[O-])cc3[nH]2)cc1	none
O=C(Nc1ccc([N+](=O)[O-])cc1)c1ccc(S(=O)(=O)N2CCCC2)cc1	NR3A LBD binder 11
CC(C)(C)c1ccc(O)c(N)c1	AHR activator 48 (no result: proKLK7 act, ADAM17 inh, NR3A LBD binder, ADAM10 inh, rCAG binder)
Cc1cc(N)n2ncc(-c3ccccc3)c2n1	AHR activator 61
CCN(CC)CCC(c1cc(OC)c(OC)c(OC)c1)c1c(OC)cc(OC)c2ccc(=O)oc12 (stereo not drawn)	NR3A LBD binder 13
NC(=O)c1ccc(NC(=O)c2ccc(COc3ccccc3Br)cc2)cc1	NR3A LBD binder 22.1 (no result: AHR activator)
Cc1ccc(CN2CCC(C)(Oc3ccc(Cl)cc3)C2)cc1 (stereo not drawn)	none (no result: AHR activator, NR3A LBD binder)
C=CCn1c(SCC(=O)Nc2ccc(F)cc2F)nc2c([nH]c3ccccc32)c1=O	none
O=C1CSC(=Nc2cc(Cl)ccc2Cl)N1	NR3A LBD binder 11 (no result: proKLK7 act, ADAM17 inh, ADAM10 inh, rCAG binder)
Cc1ccc(C)n1-c1cccc(C(=O)O)c1	none (no result: proKLK7 act, ADAM17 inh, NR3A LBD binder, ADAM10 inh, rCAG binder)
C=CCN1C[C@H](COC(=O)c2cccc(C)c2)Oc2cccc(F)c2S1(=O)=O	none (no result: AHR activator, NR3A LBD binder)
COC(=O)C1CN(C(=O)c2cccc(OC(F)F)c2)c2ccccc2O1 (stereo not drawn)	AHR activator 49.2
O=C(Nc1ccc(F)cc1F)c1csc(-c2ccncc2)n1	AHR activator 51
COc1cccc(CNC(=O)[C@H]2CCCN2C(=O)[C@H]2CCCN2C(=O)c2c(F)cccc2F)c1	none (no result: AHR activator, NR3A LBD binder)
N#Cc1c(-c2ccco2)nc(SCC(=O)Nc2ccc(S(N)(=O)=O)cc2)[nH]c1=O	none (no result: proKLK7 act, ADAM17 inh, NR3A LBD binder, ADAM10 inh, rCAG binder)
COc1ccc(N2C(=O)[C@@H]3[C@H](C2=O)[C@H]2c4ccccc4C=CN2[C@@H]3C(C)=O)cc1	AHR activator 51
CCn1c(=N)n(CC(=O)c2ccc(Br)s2)c2ccccc21	AHR activator 47.6
CC(C)Cn1c(/C=N/Nc2nc3ccccc3[nH]2)nc2ccccc21	none (no result: AHR activator)
N#CCC[C@@H]1CC[C@]2(CCCN(S(=O)(=O)c3ccccc3)C2)O1	none (no result: AHR activator, NR3A LBD binder)
Cc1ccc(C2NC(=O)c3c(sc(C)c3C)N2)c(O)c1 (stereo not drawn)	AHR activator 49
O=C(NCc1ccccc1)[C@H]1CCCN1C(=O)[C@H]1CCCN1C(=O)c1ccccc1C(F)(F)F	none (no result: AHR activator, NR3A LBD binder)
CCCCNS(=O)(=O)/C=C/c1ccc(F)cc1CNC(=O)OC(C)(C)C	none (no result: AHR activator, NR3A LBD binder)
c1ccc(-n2nnc(-c3nccs3)n2)cc1	AHR activator 53.7
O=C(Nc1ccc(Cl)cc1)c1ccc(-n2cccn2)c([N+](=O)[O-])c1	NR3A LBD binder 23
COc1cccc(/C=C2\CC3(OC(=O)C4CCCC4)CCCN2C3)c1 (stereo not drawn)	none (no result: AHR activator, NR3A LBD binder)
CCCCNC(=O)C[C@H]1C[C@@]2(C(=O)OC)C(=C[C@H](COCc3ccccc3)O[C@@H]2C)N(Cc2ccccc2)C1=O	none (no result: AHR activator, NR3A LBD binder)
C=CCN1[C@@H](C)COc2cc(N3CCCC3)ccc2S1(=O)=O	none (no result: AHR activator, NR3A LBD binder)
CCOc1ncccc1C(=O)N=c1sccn1C	AHR activator 60
O=C(NC(=S)NCCC1=CCCCC1)c1ccccc1Br	AHR activator 49.6
Cn1cc(/C=N/NC(=O)COc2ccccc2[N+](=O)[O-])c2ccccc21	AHR activator 58.4
CSc1nsc2nc(=O)c(/C=C3\C=Nc4ccccc43)c(N)n12	NR3A LBD binder 22
CN[C@H]1C[C@H]2c3[nH]c4c(-c5cccc(C)c5)cccc4c3CCN2C[C@H]1[C@H](C)O	none (no result: AHR activator, NR3A LBD binder)
O=C(OCc1cn(Cc2ccc(F)c(F)c2)nn1)N1CCCC1	none (no result: AHR activator, NR3A LBD binder)
COc1cccc2[nH]c3c(N4CCC(C)CC4)ncnc3c12	AHR activator 60
O=C(CSc1nc2[nH]ncc2c(=O)[nH]1)Nc1ccccc1F	NR3A LBD binder 14
Cc1ccc2[nH]cc(C(=O)CCl)c2c1	NR3A LBD binder 38
COC(=O)C1=CN(c2ccc(N3CCOCC3)cc2)C(N)=C(C#N)C1c1cccc(F)c1 (stereo not drawn)	none (no result: AHR activator, NR3A LBD binder)
Cc1ccccc1CS(=O)(=O)Cc1ccc(C(=O)Nc2ccc(F)cc2)o1	none (no result: AHR activator, NR3A LBD binder)
CC(C)CN1CCC(=O)N([C@H](COc2ccccc2)c2ccccc2)CC1	none
COc1cc(C2=NOC(C(=O)N3CCOCC3)C2)cc(OC)c1OC (stereo not drawn)	NR3A LBD binder 13
COC(=O)[C@H]1C[C@@]2(N3CCCCC3)c3ccccc3N(C(=O)OC(C)(C)C)[C@H]2N1C(=O)OC(C)(C)C	none (no result: AHR activator, NR3A LBD binder)
CCc1ccc(-c2cc(C(=O)N/N=C/c3c[nH]c4ccccc34)[nH]n2)cc1	AHR activator 55, NR3A LBD binder 24
C/C(=N\Nc1nc2ccccc2[nH]1)c1cc2ccccc2o1	AHR activator 54
Cc1ccc(C(=O)Nc2cc([N+](=O)[O-])ccc2F)s1	NR3A LBD binder 12
Cc1cccc(NC(=O)C2CCN(c3nnc(-n4cccc4)s3)CC2)c1C	none (no result: AHR activator, NR3A LBD binder)
CCOC(=O)c1cc2nc(Nc3ccc(OC)cc3)sc2s1	NR3A LBD binder 15.0
COc1cccc(-c2nc(-c3ccc(NC(=O)c4cccs4)cc3)no2)c1	NR3A LBD binder 15

Screening results from PubChem BioAssay.
